From PubChem BioAssay (NCATS)
“And” between values parts separate entries of the source, which are not always exact repeats. Equal values may be shown once. Inconclusive results are not listed. The source made the active and inactive calls. Calls come from the whole dose curve; as a rule, active = well fitted cell-killing curve with a large enough effect; inconclusive = small, poorly fitted or top-dose-only effect, or effect the other way; inactive = no such curve, though single readings can be large or run the other way.

Test: Viability qHTS for spleen associated tyrosine kinase inhibitor (SYKi) drug resistant MV4-11 cells (AID 1963824); note: nearly all actives have a fitted effect of over 35% in size
Details: SYKi-resistant MV4-11 viability, CellTiter-Glo, 72 h; series mostly up to 45 µM; viability, % of control: at the top concentration
Outline: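 SYK-inhibitor-resistant MV4-11 AML cells were seeded at 500 per well onto compound and cultured 72 hours (37 °C, 5% CO2). CellTiter-Glo was then added, and after 10 min at room temperature, luminescence gave viability.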
Potency is the fitted concentration of half-maximal effect.

SMILES | viability, % of control | Potency
O=C(O)/C=C/c1ccc(O[C@@H]2O[C@H](CO)[C@@H](O)[C@H](O)[C@H]2O)cc1 | 109% (inactive) | 
CC(C)=CCC[C@](C)(O[C@@H]1O[C@H](CO[C@@H]2OC[C@@H](O)[C@H](O)[C@H]2O)[C@@H](O)[C@H](O)[C@H]1O)[C@H]1CC[C@]2(C)[C@@H]1[C@H](O)C[C@@H]1[C@@]3(C)CC[C@H](O[C@@H]4O[C@H](CO)[C@@H](O)[C@H](O)[C@H]4O[C@@H]4O[C@H](CO)[C@@H](O)[C@H](O)[C@H]4O)C(C)(C)[C@@H]3CC[C@]12C | 94.2% [at 17.3 µM] (inactive) | 
O=S(=O)(c1cccc2c(Cl)cccc12)N1CCCNCC1 |  | 20.6 µM (active)
CCNC1(C(N)=O)CN(c2nc(C)nc3c(-c4ccc(Cl)cc4)c(-c4ccccc4Cl)nn23)C1 |  | 16.4 µM (active)
C=CC(C)(O)C(O)CC1C(C)(O)C(O)C(O)C2C(C)(C)CCCC21C (configuration not stated) | 77.7% (inactive) | 
CNC(=O)c1ccccc1Sc1ccc2c(/C=C/c3ccccn3)n[nH]c2c1 |  | 8.41 µM (active) and 1.3 µM (active) and 3.32 µM (active)
COc1c2c(c(C)c3c1C(=O)OC3)OC1(C)CC(O)C(C(C)(C)O)C(C)(CCC(=O)O)C1C2 (configuration not stated) |  | 3.17 µM (active)
